Experimental data taken from the supplement of paper PMC12645437, “Orthogonal IMiD-Degron Pairs Induce Selective Protein Degradation in Cells” (ACS Chemical Biology, 2025).
The full ranking holds about 8,300 sequences; the median of “log2 fold change of degron read counts, EGFP-low vs EGFP+ sorted cells (limma voom), compound-induced degradation” is about -1.1, and the highest 2% start at about 3.2. For the sample, the highest values were picked, then their nearest neighbours and some sequences at random.

T1: CRBN, Q96SW2
T1 chain: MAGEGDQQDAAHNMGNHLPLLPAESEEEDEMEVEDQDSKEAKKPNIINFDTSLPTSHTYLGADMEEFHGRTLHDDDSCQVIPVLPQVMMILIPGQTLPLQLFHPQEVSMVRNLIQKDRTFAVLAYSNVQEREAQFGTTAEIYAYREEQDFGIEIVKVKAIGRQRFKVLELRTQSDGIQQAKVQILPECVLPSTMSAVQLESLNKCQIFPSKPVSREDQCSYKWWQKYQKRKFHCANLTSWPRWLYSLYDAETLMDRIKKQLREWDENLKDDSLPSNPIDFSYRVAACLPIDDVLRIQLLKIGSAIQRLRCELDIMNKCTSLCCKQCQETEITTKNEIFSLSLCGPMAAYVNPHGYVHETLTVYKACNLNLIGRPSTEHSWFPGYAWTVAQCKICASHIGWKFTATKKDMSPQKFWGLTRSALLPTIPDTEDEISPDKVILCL


Target: T1, CRBN, Q96SW2
Assay: log2 fold change of degron read counts, EGFP-low vs EGFP+ sorted cells (limma voom), compound-induced degradation; higher = more compound-induced degradation of the degron-EGFP fusion; degrons are variants of IKZF1/3 zinc finger 2; compound dose not given here
Conditions: Jurkat, 18 h
[1] = compound: compound 19 (5-tert-butyl-thalidomide)
[2] = compound: compound 22 (5-morpholino-thalidomide)
[3] = compound: compound 33 (diphenyl IMiD analogue)
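Note: pooled lentiviral library of zinc finger degron-EGFP fusions in mCherry-positive Jurkat cells, FACS-sorted after compound exposure, with degron abundance counted by next-generation sequencing.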

Sequence	log2 fold change of degron read counts [1]	log2 fold change of degron read counts [2]	log2 fold change of degron read counts [3]	log2 fold change of degron read counts (compound: thalidomide)
LICNQCGFPCTQKGNLLRHIKL [46L_47I_49N_50Q_52G_53F_54P_55C_67L_, Q9UKT9]	-2.14	-2.53	-2.15	-1.65
FMCNICGAWFTQKGNLLRHIKL [46F_47M_49N_50I_52G_53A_54W_55F_67L_, Q9UKT9]	-1.88	-2.01	-0.0323	-1.08
FYCEICGAEFTQKGNLLRHIKL [46F_47Y_49E_50I_52G_53A_54E_55F_67L_, Q9UKT9]	3.55	3.26	2.06	0.377
FQCEICGAEFTQKGNLLRHIKL [46F_47Q_49E_50I_52G_53A_54E_55F_67L_, Q9UKT9]	1.15	1.54	1.73	3.53
FCCEICGAEFTQKGNLLRHIKL [46F_47C_49E_50I_52G_53A_54E_55F_67L_, Q9UKT9]	1.77	1.26	0.921	1.54
FRCEICGAEFTQKGNLLRHIKL [46F_47R_49E_50I_52G_53A_54E_55F_67L_, Q9UKT9]	-0.6	-0.629	1.71	1.31
FACEICGAEFTQKGNLLRHIKL [46F_47A_49E_50I_52G_53A_54E_55F_67L_, Q9UKT9]	2.52	1.11	-1.05	-0.214
FNCEICGAEFTQKGNLLRHIKL [46F_47N_49E_50I_52G_53A_54E_55F_67L_, Q9UKT9]	1.62	-0.794	-0.586	-0.166
FTCDVCGATFTQKGNLLRHIKL [46F_47T_49D_50V_52G_53A_54T_55F_67L_, Q9UKT9]	-1.33	0.301	0.357	0.358
FHCPICGRLFTQKGNLLRHIKL [46F_47H_49P_50I_52G_53R_54L_55F_67L_, Q9UKT9]	-0.285	-0.232	0.531	-0.155
FFCEICGAAFTQKGNLLRHIKL [46F_47F_49E_50I_52G_53A_54A_55F_67L_, Q9UKT9]	3.55	3.64	2.55	1.87
FLCEICGAAFTQKGNLLRHIKL [46F_47L_49E_50I_52G_53A_54A_55F_67L_, Q9UKT9]	2.02	0.295	1.47	1.59
FWCEICGAAFTQKGNLLRHIKL [46F_47W_49E_50I_52G_53A_54A_55F_67L_, Q9UKT9]	3.77	3.83	2.67	1.57
FHCEICGAAFTQKGNLLRHIKL [46F_47H_49E_50I_52G_53A_54A_55F_67L_, Q9UKT9]	3.24	3	1.87	0.773
FECEICGAAFTQKGNLLRHIKL [46F_47E_49E_50I_52G_53A_54A_55F_67L_, Q9UKT9]	2.86	-0.833	2.05	2.53
FGCEICGAAFTQKGNLLRHIKL [46F_47G_49E_50I_52G_53A_54A_55F_67L_, Q9UKT9]	3.04	2.59	2.15	1.39
FACEICGAAFTQKGNLLRHIKL [46F_47A_49E_50I_52G_53A_54A_55F_67L_, Q9UKT9]	3.9	3.03	1.11	1.38
FDCEICGAAFTQKGNLLRHIKL [46F_47D_49E_50I_52G_53A_54A_55F_67L_, Q9UKT9]	2.61	0.418	0.792	1.38
FRCEICGAAFTQKGNLLRHIKL [46F_47R_49E_50I_52G_53A_54A_55F_67L_, Q9UKT9]	2.72	2.37	2.62	2.49
FMCEICGAAFTQKGNLLRHIKL [46F_47M_49E_50I_52G_53A_54A_55F_67L_, Q9UKT9]	2.64	2.45	3.19	2.46
FACPICGALFTQKGNLLRHIKL [46F_47A_49P_50I_52G_53A_54L_55F_67L_, Q9UKT9]	1.68	-0.526	0.427	-0.353
FRCNICGAVFTQKGNLLRHIKL [46F_47R_49N_50I_52G_53A_54V_55F_67L_, Q9UKT9]	-1.72	-0.828	0.967	0.628
FKCEICGRAFTQKGNLLRHIKL [46F_47K_49E_50I_52G_53R_54A_55F_67L_, Q9UKT9]	-2.33	-3.03	-3.25	-2.08
FTCDVCGADFTQKGNLLRHIKL [46F_47T_49D_50V_52G_53A_54D_55F_67L_, Q9UKT9]	-2.29	-1.84	-2.04	-2.29
FMCEVCGAFFTQKGNLLRHIKL [46F_47M_49E_50V_52G_53A_54F_55F_67L_, Q9UKT9]	-2.24	-2.24	0.504	-1.37
FCCNQCGRAFTQKGNLLRHIKL [46F_47C_49N_50Q_52G_53R_54A_55F_67L_, Q9UKT9]	-2.96	-3.3	-2.71	-2.65
FGCDVCGAEFTQKGNLLRHIKL [46F_47G_49D_50V_52G_53A_54E_55F_67L_, Q9UKT9]	-1.81	-1.82	-1.14	-1.84
FCCPICGRMFTQKGNLLRHIKL [46F_47C_49P_50I_52G_53R_54M_55F_67L_, Q9UKT9]	-0.211	-0.371	0.994	0.267
